Results published in the supplement of paper PMC6555819.

Legend:
Test in all cases: PBM binding z-score (relative to random genomic background probes); higher = stronger binding; sequences stand for … in GC…GCGATTGACAGCGTAGAATGAAGG
[1] = system: FXR:RXRa (NR concentration 270 nM, RXRa partner concentration 90 nM)
Summary of the method: (§1)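 For binding z-scores, the reference was random background probes on custom Agilent 4×180K protein-binding microarrays. These arrays were incubated 1 h with ligand-free nuclear receptor dimers in PBS pH 7.4, 2% milk, 0.02% Triton X-100, 1 mM DTT, 0.2 mg/mL BSA and 0.4 mg/ml salmon testes DNA. Fluorescence was scanned after antibody detection of each partner (one per run) and regression-normalized.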

[2] = system: LXRa:RXRa (NR concentration 270 nM, RXRa partner concentration 90 nM)
Summary of the method: as §1

[3] = system: LXRa homodimer (NR concentration 270 nM)
Summary of the method: as §1

[4] = system: LXRb:RXRa (NR concentration 270 nM, RXRa partner concentration 90 nM)
Summary of the method: as §1

[5] = system: LXRb homodimer (NR concentration 270 nM)
Summary of the method: as §1

[6] = system: PPARa:RXRa (NR concentration 270 nM, RXRa partner concentration 90 nM)
Summary of the method: as §1

[7] = system: PPARg:RXRa (NR concentration 180 nM, RXRa partner concentration 90 nM)
Summary of the method: as §1

[8] = system: PPARg:RXRa 270nM:90nM, anti-RXR (NR concentration 270 nM, RXRa partner concentration 90 nM)
Summary of the method: as §1

[9] = system: PPARg:RXRa 30nM:10nM, anti-RXR (NR concentration 30 nM, RXRa partner concentration 10 nM)
Summary of the method: as §1

[10] = system: PPARg:RXRa 90nM:30nM, anti-RXR (NR concentration 90 nM, RXRa partner concentration 30 nM)
Summary of the method: as §1

[11] = system: PPARg:RXRa DBDmut IVT, anti-RXR (DBD mutation: RXRa K156A/R161A, NR concentration 270 nM, RXRa partner concentration 90 nM)
Summary of the method: as §1

[12] = system: PPARg:RXRa IVT, anti-PPARg (NR concentration 270 nM, RXRa partner concentration 90 nM)
Summary of the method: as §1

[13] = system: PPARg DBDmut:RXRa IVT, anti-PPARg (DBD mutation: PPARg1 K132A/R137A, NR concentration 270 nM, RXRa partner concentration 90 nM)
Summary of the method: as §1

[14] = system: PPARg DBDmut IVT, anti-PPARg (DBD mutation: PPARg1 K132A/R137A, NR concentration 270 nM)
Summary of the method: as §1

[15] = system: PPARg homodimer (NR concentration 180 nM)
Summary of the method: as §1

[16] = system: PXR:RXRa (NR concentration 270 nM, RXRa partner concentration 90 nM)
Summary of the method: as §1

[17] = system: PXR homodimer (NR concentration 270 nM)
Summary of the method: as §1

[18] = system: RARa:RXR (NR concentration 270 nM, RXRa partner concentration 90 nM)
Summary of the method: as §1

[19] = system: RARa homodimer (NR concentration 270 nM)
Summary of the method: as §1

[20] = system: RARb:RXRa (NR concentration 270 nM, RXRa partner concentration 90 nM)
Summary of the method: as §1

## CCTCGGAGAACAACAGGAGGTCAGAGCTGCCAGA
[1]
  PBM binding z-score: 0.847
[2]
  PBM binding z-score: 1.87
[3]
  PBM binding z-score: 1.86
[4]
  PBM binding z-score: 1.46
[5]
  PBM binding z-score: -0.303
[6]
  PBM binding z-score: 1.82
[7]
  PBM binding z-score: 0.213
[8]
  PBM binding z-score: -0.135
[9]
  PBM binding z-score: -1.02
[10]
  PBM binding z-score: -0.29
[11]
  PBM binding z-score: -0.197
[12]
  PBM binding z-score: -0.0712
[13]
  PBM binding z-score: -1.48
[14]
  PBM binding z-score: -1.85
[15]
  PBM binding z-score: 1.77
[16]
  PBM binding z-score: 1.71
[17]
  PBM binding z-score: 0.361
[18]
  PBM binding z-score: 2.04
[19]
  PBM binding z-score: 0.98
[20]
  PBM binding z-score: 2.01

## CCTCGGAGGACAGAAGGTCGGAGCTGTCCGCTTT
[1]
  PBM binding z-score: -0.221
[2]
  PBM binding z-score: -0.259
[3]
  PBM binding z-score: -0.611
[4]
  PBM binding z-score: -0.529
[5]
  PBM binding z-score: -0.931
[6]
  PBM binding z-score: -0.47
[7]
  PBM binding z-score: -0.973
[8]
  PBM binding z-score: -0.664
[9]
  PBM binding z-score: -1.51
[10]
  PBM binding z-score: -1.26
[11]
  PBM binding z-score: -0.473
[12]
  PBM binding z-score: -0.963
[13]
  PBM binding z-score: -1.7
[14]
  PBM binding z-score: -2.08
[15]
  PBM binding z-score: 0.00885
[16]
  PBM binding z-score: -0.282
[17]
  PBM binding z-score: -0.764
[18]
  PBM binding z-score: -0.413
[19]
  PBM binding z-score: -0.449
[20]
  PBM binding z-score: 1.12

## ACTATTAGTTGAGACGAGGGCAACCGGTAGGTTG
[1]
  PBM binding z-score: 0.623
[2]
  PBM binding z-score: 0.318
[3]
  PBM binding z-score: 0.134
[4]
  PBM binding z-score: 0.06
[5]
  PBM binding z-score: -0.0535
[6]
  PBM binding z-score: 0.319
[7]
  PBM binding z-score: 0.685
[8]
  PBM binding z-score: -0.0601
[9]
  PBM binding z-score: -0.0682
[10]
  PBM binding z-score: 0.00323
[11]
  PBM binding z-score: 0.0734
[12]
  PBM binding z-score: 0.502
[13]
  PBM binding z-score: 0.336
[14]
  PBM binding z-score: -0.0704
[15]
  PBM binding z-score: -0.0372
[16]
  PBM binding z-score: 1.47
[17]
  PBM binding z-score: 0.373
[18]
  PBM binding z-score: 0.84
[19]
  PBM binding z-score: 0.204
[20]
  PBM binding z-score: 1.4
